SW480 rerep – A quantitative high throughput screen for small molecules that induce DNA re-replication in SW480 colon adenocarcinoma cells | SW480 DNA re-replication, Hoechst DNA content imaging, 48 h | Potency, µM (doses to about 46.1 µM), for inactives: at the highest dose re-replication activation, usual class: activators | 1.8% of 340,000 active | AID 624297, 2012; further: potency means the concentration at half of the fitted maximal effect; % of control where 0% means no effect; nearly all actives have a fitted effect of over 55% in size
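Image-based DNA-content assay: after two days of treatment, nuclei were labelled with the DNA dye Hoechst and imaged, and hits were compounds raising the count of nuclei showing high fluorescence intensity.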
MCF10A rerep – A quantitative high throughput screen for small molecules that induce DNA re-replication in MCF 10a normal breast cells; MCF 10A DNA re-replication, Hoechst nuclear intensity, 48 h; Potency, µM (series often up to 46.1 µM), for the others: at the top dose activity, positive = re-replication, most hits filed as activators; 2.9% of 350,000 active; further: potency means the concentration at half of the fitted maximal effect; % of control where 0% means no effect; nearly all actives have a fitted effect of over 50% in size
TDP1 cell CPT – qHTS for Inhibitors of human tyrosyl-DNA phosphodiesterase 1 (TDP1): qHTS in cells in presence of CPT. Potency, µM (doses to about 46.2 µM), for inactives: at the top dose activity change, negative = growth inhibition, usual class: inhibitors. AID 686979, 2013. 12% of 420,000 active. chicken DT40 Tdp1-/-;hTDP1 cells + 20 nM CPT, ATP luminescence, 48 h; further: potency means the concentration at half of the fitted maximal effect; on the % scale 0 is the no-effect control and ±100 the full control effect; nearly all actives have a fitted effect of over 55% in size
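Chicken DT40 Tdp1-/- cells complemented with human TDP1, 400 cells/well, exposed to compounds plus 20 nM camptothecin for at least 48 h at 37 C; viability read as ATP content by CellTiter-Glo luminescence.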
DT40 TDP1 no CPT – qHTS for Inhibitors of human tyrosyl-DNA phosphodiesterase 1 (TDP1): qHTS in cells in absence of CPT; DT40 Tdp1-/- hTDP1 cells, no CPT, ATP luminescence, 48 h; Potency, µM (titrated, usually from 46.2 µM), for inactives: top-dose activity change, negative = growth inhibition, most hits filed as inhibitors; 15% of 420,000 active; AID 686978, 2013; further: potency means the concentration at half of the fitted maximal effect; on the % scale 0 is the no-effect control and ±100 the full control effect; nearly all actives have a fitted effect of over 55% in size
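Growth of hTDP1-complemented DT40 Tdp1-knockout cells is measured by ATP luminescence after at least 48 hr compound exposure at 37 °C, with DMSO substituting for the 20 nM CPT used in the parallel screen.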
IL-1B inflam inh – qHTS for Inhibitors of Inflammasome Signaling: IL-1-beta AlphaLISA Primary Screen | THP-1 LPS/ATP IL-1B secretion, AlphaLISA, 16 h; hits give low values | 4.7% of 360,000 active | activity change, % at 57.5 µM | AID 743279, 2014; in the data active means activity change below about -50%; inconclusive means mostly about -30% to -49%; further: on the % scale 0 is the no-effect control and ±100 the full control effect
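THP-1 cells pretreated 1 hr with compounds (up to 57.5 uM final), then stimulated with LPS (250 ng/mL final) plus ATP (1.25 mM final); secreted IL-1B measured by AlphaLISA after 16 hr, decreased signal indicating inhibition.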
BCR signal inh – qHTS Assay to Find Inhibitors of Chronic Active B-Cell Receptor Signaling; ABC-DLBCL IkBa-CBG/CBR reporter, luminescence ratio, 4 h; Potency, µM (highest dose often 46.1 µM), for the others: top-dose activity change, negative = inhibition, actives largely listed as inhibitors; 0.05% of 340,000 active; active means well fitted inhibition curve with a large enough effect in the signal ratio, with a control signal flat, not every such curve was filed as active; inconclusive means small, poorly fitted or top-dose-only effect, or effect the other way, or a change in a side signal; the % refers to the signal ratio;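 further: potency means the concentration at half of the fitted maximal effect; plate controls were basal doxycycline-induced cells for no effect and cells given 10 µM MG132 for full effect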
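TMD8 ABC-DLBCL cells carrying doxycycline-inducible green luciferase fused to IkappaBalpha plus unfused red luciferase were exposed to compounds (up to 46 uM) for 4 hrs at 37C. Activity came from the overlap-corrected green/red luminescence ratio.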
* marks the source's active call; other numbers are inactive results; u = inconclusive; x = no result shown; [ ] = another dose, or the depositor's remark. This is a sample that favours compounds with a hit; in the whole collection about 19% have one here. Unless noted, the call rests on the fitted dose curve; in most records, active means well fitted curve in the direction sought with a large enough effect; inconclusive means small, poorly fitted or top-dose-only effect, or another doubt; inactive means no such curve, though single readings can be large; an effect the other way counts as inactive or inconclusive.

SMILES | SW480 rerep | MCF10A rerep | TDP1 cell CPT | DT40 TDP1 no CPT | IL-1B inflam inh | BCR signal inh
COc1ccc(CCNC(=O)CN(c2ccccc2)S(=O)(=O)N(C)C)cc1OC | x | x | -12% | -9% | x | x
COc1ccc(S(=O)(=O)Nc2ccccc2-c2nc3ccccc3[nH]c2=O)cc1 | u | u | u | u | 24 | -16%
CC(OC(=O)C1CC(=O)N(Cc2ccco2)C1)C(=O)Nc1cccc(C#N)c1 (centres undefined) | 5.8µM* | -2% | -3% | -2% | 10 | -1%
COc1ccc(-c2cc(-c3nnc(COC(=O)CC4CC5CCC4C5)o3)c3ccccc3n2)cc1OC (centres undefined) | 2.6µM* | u | 21µM* | 21µM* | 0 | -17%
Clc1cccc(-c2nc3c4ccccc4ccn3c2Cc2ccsc2)c1 | x | x | u | u | 4 | x
CCCCOC(=O)Nc1ccc(S(=O)(=O)Nc2ccc([N+](=O)[O-])cc2)cc1 | u | 15% | -7% | -2% | 10 | u
Cc1ccccc1NC(=O)CCc1c(C)nc2c(c1C)c(=O)n(C)c(=O)n2C | x | x | 4% | u | x | x
CCN1C(=O)[C@H]2[C@@H](c3ccc(-c4cccc(Cl)c4)c(OC)c3)N[C@@](CC(C)C)(C(=O)OC)[C@H]2C1=O | u | 5.8µM* | u | u | -61* | -12%
COC(=O)c1ccc(Nc2ncnc3c2cnn3-c2ccccc2)cc1 | x | x | -2% | -7% | x | 10%
COc1cccc(-n2c(SCC(=O)NC3CC3)nc3ccccc3c2=O)c1 | x | x | -26% | u | 8 | x
CCC(=O)N1N=C(c2ccc(Cl)cc2)CC1c1ccco1 (centres undefined) | u | -5% | 23µM* | 12µM* | x | -1%
Nc1[nH]c(=O)[nH]c(=O)c1N=Nc1ccccc1Cl | -9% | 23µM* | 0% | -7% | 10 | 2%
C[C@H](CO)N1C[C@H](C)[C@@H](CN(C)C(=O)Nc2ccccc2)Oc2ccc(NC(=O)CCC(F)(F)F)cc2C1=O | -1%[9.22 µM] | 1% | 9% | -9% | 3 | 1%
CCCn1c(SCc2nc(-c3cc(OC)ccc3OC)no2)nnc1-c1ccc(Cl)cc1 | x | x | 13µM* | 15µM* | x | x
O=C(Nc1ccccc1)C1=C(O)CC(c2ccc(Cl)cc2)N2CCN=C12 (centres undefined) | 1% | 12% | u | 18µM* | -7 | u
COc1cccc(CNC(=O)CCC2CCCN(C(=O)c3cc4ccccc4o3)C2)c1 (centres undefined) | u | -4% | u | 13µM* | -90* | u
COc1cccc(NC(=O)c2ccc3nc(C)sc3c2)c1 | -12% | -2% | 18µM* | u | -22 | u
CC1CCCN(S(=O)(=O)c2ccc(S(=O)(=O)N3CCCC3)cc2)C1 (centres undefined) | 0% | 29% | 16% | 0% | 7 | 1%
COc1ccc(Cl)c2sc(N(CCN(C)C)C(=O)CCS(=O)(=O)c3ccc(C)cc3)nc12 | -18% | u | u | u | -15 | -2%
COc1cccc(CC2(CO)CCCN(Cc3cc(F)ccc3-n3cccn3)C2)c1 (centres undefined) | -70% | 2% | u | u | -3 | -2%
COC(=O)C(C)N(C(=O)c1cccc2ccccc12)c1c(C)cccc1C (centres undefined) | u | u | u | 16µM* | -1 | -10%
Cc1cc(OCCCC(=O)Nc2cccc(-n3cnnn3)c2)ccc1Cl | -16% | 29% | u | 12µM* | -6 | 12%
CCc1cccc(NC(=O)C2CCN(C(=O)c3cnn(-c4ccccc4)c3-n3cccc3)CC2)c1 | x | x | 21µM* | 15µM* | x | x
Cc1ccc(-c2ccc(C(=O)O)c(C)n2)cc1 | 2.3µM* | -47% | 9% | -1% | 4 | 15%
O=C1N=c2ccccc2=C1c1sc(=S)n(NC(=O)c2ccccc2)c1O | 2% | -3% | 18µM* | u | 46 | u
SMILES | SW480 rerep | MCF10A rerep | TDP1 cell CPT | DT40 TDP1 no CPT | IL-1B inflam inh | BCR signal inh
CCn1nc(C)c(CCN(C)C(=O)Nc2cc(OC)c(OC)c(OC)c2)c1C | x | x | -1% | -12% | x | x
O=C(N/N=C/c1ccc2c(c1)OCO2)c1ccc(NS(=O)(=O)c2cccs2)cc1 | u | 10% | 6% | 7% | -60* | u
c1ccc(CNc2nc3ccccc3c3nc(-c4ccccc4)nn23)cc1 | x | x | u | 2.6µM* | x | x
CN(C)c1ccc(N/C(=N\S(=O)(=O)c2cccs2)c2ccccc2)cc1 | 2% | 2% | u | 6.5µM* | -23 | u
COc1cc(CN2CCN(CC#Cc3ccccc3)CC2CCO)cc(OC)c1 (centres undefined) | -12% | 7% | u | u | 18 | -9%
CCn1c2ccc(C)cc2c2nnc(SCCN3CCCCC3)nc21 | 1% | 5% | u | 16µM* | -66* | 9%
CCOC(=O)N1CCC(NC(=O)c2ccc3c(c2)sc2nc(-c4ccc(OC)cc4)cn23)CC1 | x | x | x | x | x | 1%
C=CCC[C@@H](Cc1ccc(F)cc1)C(=O)OC[C@@H](Cc1c[nH]c2ccccc12)NC(=O)[C@H](CC=C)CC(=O)NCCO | -5% | 5% | u | 18µM* | -21 | u
CC(NC(=O)c1ccc(F)cc1)c1ccccc1 (centres undefined) | -4% | -7% | -1% | 0% | 5 | -1%
O=C(Cn1c(=O)n(-c2ccccc2)c(=O)c2c3c(sc21)CCC3)c1ccc(F)cc1 | x | x | u | -69% | x | x
COc1cc(C(O)c2nc(-c3ccccc3)cs2)ccc1F (centres undefined) | x | x | 7.3µM* | 6.5µM* | -20 | x
CCOc1ccc(-c2nc(C#N)c(N3CCN(C)CC3)o2)cc1 | u | 19% | -23% | -18% | u | u
CN1CCN(S(=O)(=O)c2ccc(NS(=O)(=O)c3ccccc3)cc2)CC1 | 2% | 5% | -17% | 3% | 6 | 2%
COc1ccc(S(=O)(=O)N2CCC(C(=O)NCC(=O)Nc3c(C)cccc3C)CC2)cc1OC | u | u | -12% | u | -16 | x
CCSc1nc2sc3c(c2c(=O)n1-c1ccccc1)CCN(C)C3 | -3% | u | u | u | -6 | 1%
Cc1ccc(NC(=O)c2sccc2-n2cccc2)c(C)c1 | 0% | 20% | 21µM* | u | -1 | 2%
Cc1ccc(N(Cc2cc3ccc(C)cc3[nH]c2=O)C(=O)c2ccco2)c(C)c1 | 20% | 24% | u | 23µM* | u | 4%

High-throughput results as filed in PubChem.
